AMA1-RON2 inh: qHTS for Inhibitors of AMA1-RON; Towards Development of Antimalarial Drug Lead: Primary Screen; Plasmodium falciparum AMA1 (3D7) - RON2 peptide interaction; 360,000 tested, 0.2% active; AID 720542, 2013; Potency, µM (top dose mostly 58.2 µM), actives largely listed as inhibitors; AlphaScreen AMA1-biotinylated RON2 peptide binding; further: nearly all actives have a fitted effect of over 45% in size
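AMA1 (3D7) with his tag at 25 nM final met compounds first, then biotinylated RON2 peptide at 25 nM; detection used donor plus acceptor beads, 10 µg/mL apiece, read by AlphaScreen after 30 min at room temperature.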
Pf growth 96h: Primary qHTS for delayed death inhibitors of the malarial parasite plastid, 96 hour incubation; P. falciparum luciferase reporter growth, 96 h; Potency, µM (top dose mostly 28.7 µM), usual class: inhibitors; 320,000 tested, 6.9% active
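96 h incubation, 37 C, 5% CO2, of luciferase-reporter P. falciparum-infected RBCs (2% hematocrit, 0.05% parasitemia final) with test compounds; endpoint luminescence.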
SARS PLpro yeast: qHTS of Yeast-based Assay for SARS-CoV PLP. Potency, µM (titrated, usually from 32.9 µM), actives largely listed as activators. 330,000 tested, 0.19% active. S. cerevisiae expressing SARS-CoV PLpro, growth rescue; calls by dose curve; further: nearly all actives have a fitted effect of over 55% in size
HCV inh: qHTS Assay for Inhibitors of Hepatitis C Virus (HCV). AID 651820, 2012. Huh7.5.1 HCVcc-Cre infection, luciferase reporter, 44 h. 340,000 tested, 3.4% active. Potency, µM (titrated, usually from 41.8 µM), most hits filed as inhibitors
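A cell-based infection assay in which seeded cells (1,000 per well) receive test compound after 4 h, are inoculated with HCVcc-Cre at approximately 0.5 moi, and are incubated 44 h before luminescence detection.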
Pf growth 48h: Primary qHTS for delayed death inhibitors of the malarial parasite plastid, 48 hour incubation; AID 504832, 2011; 310,000 tested, 5.9% active; Potency, µM (highest dose often 28.7 µM), most hits filed as inhibitors; P. falciparum luciferase growth in erythrocytes, 48 h
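Here the parasites carry a stable luciferase gene and grow inside erythrocytes in Albumax-based RPMI medium with compound for one erythrocytic cycle. Activity is scored as loss of luminescent signal.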
NS1 function inh: qHTS Assay for Inhibitors of Influenza NS1 Protein Function; Potency, µM (titrated, usually from 46.1 µM); 270,000 tested, 0.4% active; calls by dose curve; further: actives are rising curves; nearly all actives have a fitted effect of over 50% in size
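In this qHTS, NS1 from influenza A is expressed in budding yeast, where it slows growth. Cells are switched from glucose to 2% galactose medium (pH 6.0, -URA), treated with compound, and growth recovery is read at OD600.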
Of the large screens only hits and unclear results are named; the others gave an inactive call. Only some compounds are listed: those with a hit (about 12% of all), similar ones and a draw of the others. Unless noted, the call rests on the fitted dose curve; in most records, active means well fitted curve in the direction sought with a large enough effect; inconclusive means small, poorly fitted or top-dose-only effect, or another doubt; inactive means no such curve, though single readings can be large; an effect the other way counts as inactive or inconclusive.

CCC(C)NC(=O)CSc1nnc(-c2cc(-c3ccc(C)cc3)nc3ccccc23)n1N (stereo unspecified)	Pf growth 96h 11.7µM (no result: Pf growth 48h)
CC(=O)c1cc2c(cc1NC(=O)CCC1CCCC1)OCO2	Pf growth 96h inconclusive, HCV inh inconclusive (no result: AMA1-RON2 inh)
COC(=O)[C@H](Cc1ccccc1)NC(=O)N1CCN(c2ccc(F)cc2)CC1	Pf growth 48h inconclusive
O=C1NCC(c2ccccc2)C1C(=O)N/N=C\c1ccc(-c2cccc(Cl)c2Cl)o1 (stereo unspecified)	none (no result: Pf growth 96h, Pf growth 48h)
Cc1cc(C(=O)N/N=C/c2sc(N3CCOCC3)nc2-c2ccccc2)c(C)o1	Pf growth 96h inconclusive, HCV inh inconclusive, Pf growth 48h inconclusive
Cc1cc(C)cc(NC(=O)COC(=O)CN=C2NS(=O)(=O)c3ccccc32)c1	none
COc1ccc2c(c1)c1nnc(SCC(=O)N3CCCCC3C)nc1n2C (stereo unspecified)	Pf growth 96h 8.3µM
COCC(C)NCc1cccc2ccccc12 (stereo unspecified)	Pf growth 96h 4.65µM
COc1ccc(C2C(C(=O)N3CCN(c4ccccn4)CC3)CC(=O)N2c2ccc(OC)cc2)cc1 (stereo unspecified)	Pf growth 48h 4.7µM
O=C(c1cccc(Cl)c1)N1CCC(N2CCC(C(=O)N3CCCC3)CC2)CC1	Pf growth 96h 15µM, HCV inh inconclusive, Pf growth 48h inconclusive
Cc1ccc(N(C)S(=O)(=O)c2ccc(-c3cc(C)no3)s2)cc1	Pf growth 96h inconclusive, HCV inh inconclusive
CCCCC[C@@H]1C=C(C(=O)O)[C@H](c2cccc(C)c2)N1S(=O)(=O)c1ccc(C)cc1	none (no result: Pf growth 96h, Pf growth 48h, NS1 function inh)
CCOC(=O)c1ccccc1NC1c2ccccc2C(=O)N1c1cc(C)ccn1 (stereo unspecified)	Pf growth 96h inconclusive, HCV inh inconclusive (no result: Pf growth 48h)
Cc1cc2c(cc1C)C(=O)C(Br)=C(N)C2=O	HCV inh inconclusive (no result: Pf growth 96h, SARS PLpro yeast, Pf growth 48h, NS1 function inh)
N#CC(C#N)=C1C=CC=CN1/C(=C\c1ccco1)C(=O)c1ccccc1	Pf growth 96h inconclusive, HCV inh inconclusive, Pf growth 48h inconclusive
CCOc1ccccc1C(=O)Nc1nnc(COC)s1	HCV inh 7.08µM
Fc1ccc(-c2cc3nc4c(c(N5CCOCC5)n3n2)CCCC4)cc1	HCV inh inconclusive, Pf growth 48h 10µM
COc1ccc([C@@H]2C[C@H]3CN(Cc4ccccc4OC)C(=O)[C@]34CCCN24)cc1C	HCV inh inconclusive
Cc1noc(C)c1C(=O)OCC(=O)c1cc(C)n(Cc2ccccc2Cl)c1C	HCV inh 11µM (no result: Pf growth 96h)
CC1(C)C(=O)OC(c2cccn2-c2cccc([N+](=O)[O-])c2)C2(CCCCC2)C1=O (stereo unspecified)	Pf growth 48h 13µM (no result: AMA1-RON2 inh)
CC(=O)Nc1ccc(NC(=O)CN(c2ccc(F)cc2)S(=O)(=O)c2ccc3c(c2)OCCO3)cc1	Pf growth 96h 8.28µM (no result: Pf growth 48h)
COc1ccc(-n2nc(C(=O)Nc3ccc4c(c3)OCO4)c3ccccc3c2=O)cc1	HCV inh inconclusive, Pf growth 48h 10µM
Clc1cccc(Cl)c1CSc1nnc([C@@H]2CCCN2)o1	none
O=C(NCc1ccc(F)cc1)c1cccc2c1C(=O)c1ccc(N3CCC(Cc4ccccc4)CC3)cc1S2(=O)=O	HCV inh inconclusive (no result: Pf growth 96h, Pf growth 48h, NS1 function inh)
COc1ccc(C(CNC(=O)c2ccco2)N2CCCC2)cc1 (stereo unspecified)	HCV inh inconclusive (no result: NS1 function inh)
O=C(CC1Nc2ccccc2NC1=O)NCC1COc2ccccc2O1 (stereo unspecified)	Pf growth 48h 12µM
O=C(NCCC1=CCCCC1)c1ccc(Cl)c(S(=O)(=O)N2CCOCC2)c1	HCV inh inconclusive, Pf growth 48h 5.9µM
CC1=C(C(=O)Nc2ccccc2C(=O)NCCCOC(C)C)SCCO1	Pf growth 96h 4.15µM
CCc1ccc(Nc2n[n+](-c3ccccc3)c(-c3ccc(N(CC)CC)cc3)s2)cc1	Pf growth 96h 3.29µM, HCV inh 11.2µM, Pf growth 48h inconclusive
CCNC(=S)NC1CC2CCCC(C1)N2CCc1ccccc1 (stereo unspecified)	Pf growth 96h 8.3µM, HCV inh inconclusive, Pf growth 48h inconclusive
CCCNc1c(NC(=O)c2cccs2)c(=O)oc2ccccc12	none
COc1ccccc1-c1nnc(Sc2nc([N+](=O)[O-])nn2C)o1	Pf growth 96h 1.85µM, HCV inh 10µM (no result: Pf growth 48h)
COc1ccc(-c2nc(C#N)c(N3CCCCCC3)o2)cc1OC	HCV inh 10µM (no result: Pf growth 96h)
CN(CC1CCOCC1)C(=O)CC1C(=O)NCCN1CC1CCCCC1 (stereo unspecified)	Pf growth 96h inconclusive
COc1ccc(-c2csc3ncnc(N4CCN(c5cccc(OC)c5)CC4)c23)cc1	Pf growth 96h inconclusive, Pf growth 48h inconclusive
Cc1nc(NC(=O)c2cccc(Cl)c2)sc1C(=O)N1CCCCC1	Pf growth 48h inconclusive
COc1ccc(C(=O)C2CCCN(C(=O)CCC3=NNC(=O)CC3)C2)c(C)c1 (stereo unspecified)	Pf growth 96h 10µM
Oc1cc(CN2COc3ccccc32)c(O)cc1CNC1CCCCC1	none (no result: AMA1-RON2 inh, Pf growth 96h, SARS PLpro yeast, HCV inh, Pf growth 48h)
Cc1ccc(S(=O)(=O)N2CCOCC2)cc1C(=O)Nc1nc(-c2ccccn2)cs1	HCV inh inconclusive (no result: Pf growth 96h, Pf growth 48h, NS1 function inh)
CCn1c(SCC(=O)Nc2nc3ccc(OC)cc3s2)nc2c1c(=O)n(C)c(=O)n2C	HCV inh 4µM
CCCN(C(=O)CSc1nc2ccccc2n1CC)C1CCS(=O)(=O)C1 (stereo unspecified)	Pf growth 96h inconclusive, Pf growth 48h inconclusive
O=C(Cn1cc([N+](=O)[O-])nc1[N+](=O)[O-])N1CCN(c2ccccc2)CC1	Pf growth 48h 0.738µM
CCCn1cnnc1CNC(=O)[C@H]1O[C@@H](n2cnc3c(N)ncnc32)[C@H](O)[C@@H]1O	none (no result: Pf growth 96h, SARS PLpro yeast, HCV inh, Pf growth 48h, NS1 function inh)
CN(C)S(=O)(=O)c1cccc(C(=O)Nc2ccccc2N2CCCCC2)c1	Pf growth 96h inconclusive, Pf growth 48h inconclusive

Screening results (PubChem)
